Experimental data from article PMC4552634, “A New Set of Chemical Starting Points with Plasmodium falciparum Transmission-Blocking Potential for Antimalarial Drug Discovery” (PLoS ONE, 2015).
The campaign covered roughly 13,000 compounds. About 3,200 (25%) showed an effect of 50% or more. The list shows a part of the results.

system: P. falciparum stage V gametocytes; design: BacTiter-Glo ATP luminescence viability of purified stage V gametocytes in 384-well plates, per cent inhibition versus DMSO; settings: 48 h, 5 µM; inhibitor

SMILES	% Inhibition [%]
N#Cc1cc([N+](=O)[O-])ccc1-n1nc(C(N)=O)n(Cc2cccc(F)c2)c1=S [TCMDC-134721]	80.05
N#Cc1ccc(-c2ccc(C(=O)NCCCCN3CCC(c4ccncc4)CC3)cc2)cc1 [TCMDC-135811]	-0.7108
N#Cc1ccc(NC2(C(=O)N3CCN(c4cccc(Cl)c4)CC3)CC2)c2ccccc12 [TCMDC-136618]	-25.2
Cc1nc2ccc3ccc(CNc4ccc(C(=O)CC(CCC(=O)O)C(=O)O)cc4)cc3c2c(=O)[nH]1 (stereo not drawn) [TCMDC-137855]	12.05
Cc1ccc(Nc2cc(C)nn2-c2nc(C)cc(=O)[nH]2)cc1 [TCMDC-123713]	62.43
Cc1cc(=O)[nH]c(-n2nc(C)cc2NC(=O)CC(c2ccccc2)c2ccccc2)n1 [TCMDC-124944]	-15.6
FC(F)(F)c1ccccc1OCc1cc(-c2ccncc2)c(COc2ccccc2C(F)(F)F)cc1C1=CCNCC1 [TCMDC-134498]	112.2
COc1ccc(-c2ccc(NC(=O)c3ccc(C#N)cc3)cc2)cc1CN1CCN(C)CC1 [TCMDC-133336]	-18.08
Cc1cc(OCCCNc2nc(NCCc3ccc(O)cc3)nc(N3CCNCC3)n2)c(Cl)c(C)c1Cl [TCMDC-134048]	-28.15
Cc1noc(C)c1-c1ccc2c(Nc3ccc([N+](=O)[O-])cc3)c(C(N)=O)cnc2c1.Cl [TCMDC-136009]	-6.074
CC(CN1CCN(C)CC1)C(=O)Nc1cccc(-c2ccc(-c3nc4ccc(F)cc4[nH]3)cc2)c1 (stereo not drawn) [TCMDC-137146]	77.49
O=C(Nc1ccc(S(=O)(=O)N2CCCCCC2)cc1)c1cc(-c2ccccc2O)n[nH]1 [TCMDC-125203]	-36.28
C=CCc1cccc(C)c1OCCCON1C(N)=NC(N)=NC1(C)C [TCMDC-131307]	8.677
COc1ccc(NC(=O)C2c3ccccc3C(=O)N(C3CCCC3)C2c2cccs2)c(OC)c1 (stereo not drawn) [TCMDC-125288]	-16.95
CC(=NO)C1=C(O)C(c2ccccc2)N(c2ccccc2)C1=O (stereo not drawn) [TCMDC-131673]	13.72
CCc1cn2c3c(cc(C(=O)N[C@@H](Cc4ccccc4)[C@H](O)CNC4CCCCC4)cc13)N(CC)S(=O)(=O)CC2 [TCMDC-135572]	99.29
O=C(Cn1c(CCc2cccc(F)c2F)cc(=O)c2cccnc21)N(CCn1ccnc1)Cc1ccc(-c2ccc(C(F)(F)F)cc2)cc1 [TCMDC-141474]	11.29
CCNc1cc(C(=O)N[C@@H](Cc2ccc(Cl)cc2)[C@H](O)CNC2CCCCC2)cc(N2CCCCS2(=O)=O)c1 [TCMDC-135201]	29.54
O=C(C=Cc1ccc(Cl)c(Cl)c1)NCCCCCN1CCC(CCCNC(=O)c2sc3ccccc3c2Cl)CC1 [TCMDC-139573]	86.01
COc1cc2nc(NCCC(C)C)n3nc(-c4ccccc4)nc3c2cc1OC [TCMDC-124451]	-18.82
COc1ccc(CNc2nccc3ccc(-c4ccc(N)nc4)cc23)cc1 [TCMDC-133418]	62.64

SMILES	% Inhibition [%]
Cc1cc(NCCC(=O)Nc2ccccc2)nc(NCCc2ccc(F)cc2)n1 [TCMDC-134783]	44.82
Cc1nc2c(c(C)nn2C(C)(C)C)c(C)c1CCC(=O)Nc1ccc(CN2CCCC2)cc1 [TCMDC-124397]	-7.615
COc1ccccc1C(C)NCC(=O)Nc1cccc(C(=O)Nc2cccc(C(F)(F)F)c2)c1 (stereo not drawn) [TCMDC-124871]	31.1
O=c1cc(NCCCNCc2ccccc2-c2ccccc2)[nH]c2ccccc12 [TCMDC-139450]	-0.2545
CCCCN(C(=O)c1ccccc1Cl)c1nnc(-c2ccccc2C)s1 [TCMDC-125120]	-1.012
COc1ccc(C2C(C(=O)Nc3cc(C)ccc3OC)c3ccccc3C(=O)N2C)cc1 (stereo not drawn) [TCMDC-123595]	25.42
CC1CC(C)CN(CCCNc2ccc(C(=O)Nc3ccc(C(F)(F)F)cc3)cc2[N+](=O)[O-])C1 (stereo not drawn) [TCMDC-125680]	38.66
O=C(N[C@@H](Cc1ccccc1)[C@H](O)CNC1CCc2ccccc2C1)c1cc(C2CCCC2)cc(N2CCCC2=O)c1 (stereo partly drawn) [TCMDC-134647]	-1.727
CN1CCN(Cc2cccc(-c3ccc4c(Nc5ccc(Oc6cccnc6)cc5)ccnc4c3)c2)CC1 [TCMDC-138489]	97.22
Cc1ccc(CN2CCCN(Cc3cccc(C(=O)Nc4ccc(C(C)(C)C)cc4)c3)CC2)s1 [TCMDC-135991]	-86.63
CO/C(=C\C=C\c1cc2cc(Cl)c(Cl)cc2[nH]1)C(=O)NCCCN1CC(C)N(C)CC1C (stereo not drawn) [TCMDC-139044]	-57.76
COc1ccc(Nc2ncc3c(-c4cccc(NC(=O)CC(C)C)c4)c[nH]c3n2)cc1OC [TCMDC-135246]	51.08
COc1ccc(-c2c(-c3ccc(OCc4ccccc4)cc3O)n[nH]c2C(F)(F)F)cc1 [TCMDC-124771]	-11.85
COc1ccc2c(c1)[nH]c1c(C=Cc3ccccc3)nccc12 [TCMDC-125877]	-0.575
CC1=C(C(=O)Nc2cc3cn[nH]c3cc2F)C(c2cccc(NS(C)(=O)=O)c2)CC(=O)N1 (stereo not drawn) [TCMDC-136177]	35.05
CN1CCN(CCCCCNc2c3ccccc3nc3ccccc23)CC1 [TCMDC-137541]	96.5
CCCCNc1c(C(=O)OCC)c(C)nc2c1[nH]c1ccccc12 [TCMDC-131541]	-37.58
COc1cc(C(=O)Nc2nc3ccccc3[nH]2)ccc1OCC(=O)Nc1cccc(C(F)(F)F)c1 [TCMDC-125460]	11.63
Cc1cccc2nc(-c3cccc(-c4ccc(NC(=O)Cc5ccc[n+]([O-])c5)cc4)c3)[nH]c12 [TCMDC-136993]	-15.96
CO/N=C(\C)c1ccc2c(c1)CCN(CCC1CCC(NC(=O)/C=C/c3ccc(F)cc3)CC1)CC2 (stereo not drawn) [TCMDC-139922]	-74.19
COc1ccc(S(=O)(=O)NC2CCN(c3ccc(C(F)(F)F)cc3NC(=O)OCC(C)C)CC2)cc1 [TCMDC-134275]	14.87
